Data: PubChem BioAssay
Several values for one entry are separate records, joined by “and”; a condition that tells them apart may be missing. Equal values may be shown once. Activity calls are given as the source filed them.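 How the source made its calls, unless noted: active means thallium flux through the channel raised or lowered by more than 3 SD from vehicle-only wells, actives on both sides; inactive means the rest.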

Tests used:
[1] = Wnt pathway potentiators raising nuclear beta-catenin – imaging, WNT3A-conditioned medium, mouse C2C12, NPC library, primary screen (AID 1117326; in the data active means nuclear beta-catenin stimulation mostly above about 4.2%, no sharp cut-off; inactive means mostly below about 10%); conditions: stronger effect = higher value
[2] = stimulators of insulin release from INS-1E, primary screen, cell-based, 5 mM glucose, NPC library (AID 1117329;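 active means compound raises insulin release from rat beta cells at 5 mM glucose, no numeric limit stated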); conditions: rat INS-1E insulin secretion, at 10 µM, stronger effect = higher value
[3] = growth inhibition of GSK3B-pretreated HCT116 cells – cell-based, CellTiter-Glo, 0.2 to 20 µM (AID 1117336;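 active means compounds lowering colon cancer cell viability after pretreatment blocking the GSK3B kinase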); conditions: HCT116 viability after GSK3B inhibitor, at 20 µM, stronger effect = higher value
[4] = inhibition of endothelial tube formation, primary screen, imaging, VEGF stimulated, CD31 staining, tube area, NPC library (AID 1117340;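 active means compound that reduces growth-factor-driven endothelial tube area in a mixed cell culture, no cutoff stated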); conditions: VEGF-stimulated ADSC/ECFC co-culture, at 10 µM, stronger effect = higher value
[5] = GLP1 release stimulators, primary, NCI-H716, NPC library (AID 1117341;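 active means compound raises GLP1 secretion from the human gut endocrine cells, with no numeric limit stated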); conditions: NCI-H716 cells, at 10 µM, stronger effect = higher value
[6] = HCT116 colon cancer cell growth inhibition, primary screen, CellTiter-Glo luminescence, NPC library (AID 1117342;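 active means compounds that lower survival of HCT116 colon cancer cells in the luminescence readout, no numeric limit stated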); conditions: at 20 µM (top of the series)
[7] = reduced SW480 viability measured with CellTiter-Glo, NPC library, primary (AID 1117343;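 active means compounds that lower viability of the colon cancer cells in the luminescence readout, with no numeric limit stated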); conditions: CellTiter-Glo luminescence; at 20 µM (top of the series)
[8] = NPC library primary testing for decreased DLD-1 cell viability via CellTiter-Glo (AID 1117346;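 active means compounds that lower survival of DLD-1 colon cancer cells in the luminescence readout, no cutoff given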); conditions: DLD-1 viability, CellTiter-Glo luminescence; at 20 µM (top of the series)
[9] = target: 6-phosphogluconate dehydrogenase, decarboxylating (Homo sapiens) (UniProt P52209); assay: inhibition of human phosphogluconate dehydrogenase – biochemical, recombinant enzyme, NADPH absorbance, primary screen (AID 1159550;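 active means at least 20% inhibition of 6-phosphogluconate dehydrogenase activity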); conditions: recombinant 6PGD, NADPH absorbance 341 nm; at 10 µM; stronger effect = higher value
6-phosphogluconate dehydrogenase, decarboxylating (Homo sapiens), sequence (P52209 whole entry, looked up): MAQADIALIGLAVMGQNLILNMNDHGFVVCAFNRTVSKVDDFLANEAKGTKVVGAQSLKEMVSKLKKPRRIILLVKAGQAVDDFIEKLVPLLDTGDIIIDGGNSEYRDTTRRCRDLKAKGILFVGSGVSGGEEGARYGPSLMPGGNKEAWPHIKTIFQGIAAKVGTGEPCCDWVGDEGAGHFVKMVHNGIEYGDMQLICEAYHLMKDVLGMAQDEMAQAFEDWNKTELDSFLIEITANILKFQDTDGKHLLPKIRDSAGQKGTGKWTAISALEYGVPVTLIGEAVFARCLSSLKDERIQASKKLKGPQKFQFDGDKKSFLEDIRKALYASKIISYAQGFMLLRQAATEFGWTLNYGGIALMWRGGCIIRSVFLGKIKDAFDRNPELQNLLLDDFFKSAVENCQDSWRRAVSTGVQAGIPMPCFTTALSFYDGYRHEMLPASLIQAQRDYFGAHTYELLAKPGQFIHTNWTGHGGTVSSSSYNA

[10] = modulation of C. elegans fzo-1 (AID 1259413; call rule not given here;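 further: fzo-1 mutant C. elegans worms in liquid wells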); conditions: C. elegans fzo-1 modulator screen, mean read-out; stronger effect = higher value
[11] = EMT-state selective cytotoxicity in co-culture – imaging, PC-3E GFP, TEM4-18 mCherry, primary screen (AID 1345086;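 active means compounds killing one labelled cell type while sparing the other, by normalised counts and ratio limits, not self-fluorescent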;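 on all read-outs here: cells exposed to compound for 72 h before imaging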;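 on red/green cell ratio (normalised): normalised mesenchymal count divided by normalised epithelial count so high means epithelial killing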); conditions: PC-3E GFP / TEM4-18 mCherry co-culture, imaging cell counts, at 1 µM; for red/green cell ratio (normalised): actives lie on both sides, counts scaled to control wells, 1 = unselective
[12] = MELAS cybrid and Rieske KO viability enhancers – cell-based, MELAS cybrids, Rieske KO mouse fibroblasts, CellTiter-Glo, primary screen (AID 1508586;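 active means mean z-score across replicates of 1.96 or higher in either the MELAS or the Rieske mutant cell line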;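 further: z relative to plate mean and SD of compound and empty wells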); conditions: low glucose
[13] = target: NAD(+) hydrolase SARM1 (Homo sapiens) (UniProt Q6SZW1); assay: blocking NAD cleavage by SARM1 SAM-TIR – cell lysate, NAD-Glo luminescence (AID 1508614;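 active means compound whose remaining NAD level is above about 45 nM, limit read from the data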); conditions: SAM-TIR HEK293T lysate NADase, at 1 µM, stronger effect = higher value
NAD(+) hydrolase SARM1 (Homo sapiens), sequence (Q6SZW1 whole entry, looked up, the tested form may be a part): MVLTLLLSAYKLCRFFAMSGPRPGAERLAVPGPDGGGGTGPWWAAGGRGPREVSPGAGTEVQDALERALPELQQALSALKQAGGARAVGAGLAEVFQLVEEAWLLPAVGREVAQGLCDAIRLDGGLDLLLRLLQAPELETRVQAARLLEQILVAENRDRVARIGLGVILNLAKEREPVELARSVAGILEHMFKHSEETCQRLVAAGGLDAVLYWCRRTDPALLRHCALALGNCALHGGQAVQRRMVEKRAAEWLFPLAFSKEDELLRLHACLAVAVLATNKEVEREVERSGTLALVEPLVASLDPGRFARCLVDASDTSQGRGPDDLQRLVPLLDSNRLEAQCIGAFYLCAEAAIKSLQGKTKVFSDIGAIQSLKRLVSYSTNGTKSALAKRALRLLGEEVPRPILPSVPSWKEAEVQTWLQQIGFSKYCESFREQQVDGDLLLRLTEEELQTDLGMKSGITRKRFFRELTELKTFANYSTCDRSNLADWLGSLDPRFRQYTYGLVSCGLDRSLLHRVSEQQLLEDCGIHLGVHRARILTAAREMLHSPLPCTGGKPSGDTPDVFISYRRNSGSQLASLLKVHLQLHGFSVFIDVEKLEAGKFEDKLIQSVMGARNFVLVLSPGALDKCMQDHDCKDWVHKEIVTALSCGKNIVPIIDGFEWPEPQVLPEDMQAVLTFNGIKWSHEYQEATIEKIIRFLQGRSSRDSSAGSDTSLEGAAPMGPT

[14] = target: Mitogen-activated protein kinase 7 (Homo sapiens) (UniProt Q13164); assay: Gal4-ERK5 driven luciferase induction – cell-based, HTS, primary screen (AID 1508626;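 active means luciferase signal above three times the same-plate solvent-only control wells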;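 further: luciferase driven by Gal4-ERK5 fusion binding five Gal4 sites before minimal TATA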); conditions: HeLa Gal4-ERK5 transactivation, 18 h, at 5 µM, stronger effect = higher value
Mitogen-activated protein kinase 7 (Homo sapiens), sequence (Q13164 whole entry, looked up, the tested form may be a part): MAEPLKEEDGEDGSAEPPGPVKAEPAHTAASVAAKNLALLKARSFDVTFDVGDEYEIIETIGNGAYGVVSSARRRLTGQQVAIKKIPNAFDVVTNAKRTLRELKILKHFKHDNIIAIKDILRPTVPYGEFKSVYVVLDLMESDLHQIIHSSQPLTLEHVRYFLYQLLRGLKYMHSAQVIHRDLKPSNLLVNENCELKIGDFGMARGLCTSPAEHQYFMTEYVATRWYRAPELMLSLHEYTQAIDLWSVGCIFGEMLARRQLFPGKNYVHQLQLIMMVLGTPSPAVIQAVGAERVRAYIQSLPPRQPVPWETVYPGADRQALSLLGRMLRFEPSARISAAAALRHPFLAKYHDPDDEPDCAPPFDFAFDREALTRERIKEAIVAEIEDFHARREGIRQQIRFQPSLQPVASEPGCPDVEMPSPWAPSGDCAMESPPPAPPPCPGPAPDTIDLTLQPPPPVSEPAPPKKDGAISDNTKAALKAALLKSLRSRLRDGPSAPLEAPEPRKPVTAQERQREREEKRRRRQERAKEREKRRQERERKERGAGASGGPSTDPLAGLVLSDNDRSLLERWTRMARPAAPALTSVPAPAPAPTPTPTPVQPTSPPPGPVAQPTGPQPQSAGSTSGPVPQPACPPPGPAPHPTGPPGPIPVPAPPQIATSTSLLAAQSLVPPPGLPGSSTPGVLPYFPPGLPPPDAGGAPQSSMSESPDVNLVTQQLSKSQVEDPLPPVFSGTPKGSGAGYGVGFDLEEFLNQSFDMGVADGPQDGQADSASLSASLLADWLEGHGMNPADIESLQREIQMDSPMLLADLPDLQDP

F380Y = assay: BK channel mutant inhibitors and activators – cell-based, U2OS BacMam, thallium flux, beta subunits, selectivity assay, profiling panel (AID 1259406); conditions: U2OS BacMam BK variants, at 30 µM;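 further: initial slope of Thallos dye fluorescence rise after thallium is added; log ratio against the mean of 0.3% DMSO vehicle wells on the same plate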
F380Y/beta1 = assay: as above; conditions: U2OS BacMam BK variants, at 30 µM
F380Y/beta2Delta = assay: as above; conditions: U2OS BacMam BK variants, at 30 µM
[15] = viability loss with induced miR-34 in A549 – imaging, A549 dox-inducible miR-34, nuclei and caspase counts, primary screen (AID 1347080;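 active means compounds whose cell count with miR-34 switched on is under 0.7 times the count with it off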); conditions: A549 miR-34 inducible, Hoechst nuclei count, 48 h
[16] = measured here: epithelial PC-3E GFP cell survival
[17] = measured here: mesenchymal TEM4-18 mCherry cell survival
[18] = MELAS cybrid survival, CellTiter-Glo 48 h, stronger effect = higher value
[19] = Rieske KO mouse fibroblast survival, CellTiter-Glo 72 h

NS(=O)(=O)c1ccc(N2CCCCS2(=O)=O)cc1
inactive: nuclear beta-catenin stimulation ([1]; at 10 µM) 0.5% | insulin secretion stimulation [2] -0.3% | viability decrease [3] -15.7% | tube area decrease [4] 5.1% | GLP1 secretion stimulation [5] -1.7% | inhibition of viability [6] -8.93% | viability decrease (inhibition) [7] 29% | viability decrease (inhibition) [8] -6.9%
-0.6%: nuclear beta-catenin stimulation ([1]; stimulation, at 2 µM)

CC(C)NCC(O)c1ccc(O)c(O)c1 (centres undefined)
inactive: nuclear beta-catenin stimulation ([1]; at 10 µM) -0.3% | insulin secretion stimulation [2] 1.4% | tube area decrease [4] -8.1% | GLP1 secretion stimulation [5] 6.8% | inhibition of viability [6] 33.2% | viability decrease (inhibition) [7] 28.5% | viability decrease (inhibition) [8] 23.6% | inhibition [9] -1.67% | mean signal [10] 227 | red/green cell ratio (normalised) [11] 1.26 | z-score [12, 18] -0.378 and -0.294 | remaining NAD [13] 10 nM | luciferase signal [14] 60 AU | log fold change Tl+ flux (F380Y) 0.0351 | log fold change Tl+ flux (F380Y/beta1) 0.0171 | log fold change Tl+ flux (F380Y/beta2Delta) 0.061
0.858 and -1.25: z-score [12, 19]
1.35: normalised cell number [11, 17]
active: viability decrease [3] 54.1%
1.07: normalised cell number [11, 16]
1.9%: nuclear beta-catenin stimulation ([1]; stimulation, at 2 µM)

Oc1ccc(/C=C/c2cc(O)cc(O)c2)cc1
1.04: normalised cell number [11, 17]
active: tube area decrease [4] 56.1% | inhibition of viability [6] 65% | viability decrease (inhibition) [7] 75.5% | log fold change Tl+ flux (F380Y/beta1) 0.199 | log fold change Tl+ flux (F380Y/beta2Delta) 0.155
inactive: nuclear beta-catenin stimulation ([1]; at 10 µM) 2.4% | insulin secretion stimulation [2] 0.1% | viability decrease [3] 19% | GLP1 secretion stimulation [5] 2.9% | viability decrease (inhibition) [8] 35.3% | inhibition [9] 0.743% | mean signal [10] 256 | red/green cell ratio (normalised) [11] 1.06 | luciferase signal [14] 84 AU | log fold change Tl+ flux (F380Y) 0.101
2.2%: nuclear beta-catenin stimulation ([1]; stimulation, at 2 µM)
0.97: normalised cell number [11, 16]

CCC1(c2ccccc2)C(=O)NCNC1=O
1.05: normalised cell number [11, 17]
inactive: nuclear beta-catenin stimulation ([1]; at 10 µM) 0.6% | insulin secretion stimulation [2] -2.2% | viability decrease [3] -8.45% | tube area decrease [4] 12.9% | GLP1 secretion stimulation [5] -2% | inhibition of viability [6] 1% | viability decrease (inhibition) [7] -8.1% | viability decrease (inhibition) [8] -8.9% | inhibition [9] 14.9% | mean signal [10] 235 | red/green cell ratio (normalised) [11] 1.02 | z-score [12, 18] -0.279 and 0.626 | remaining NAD [13] 10 nM | luciferase signal [14] 60 AU | log fold change Tl+ flux (F380Y) -0.0227 | log fold change Tl+ flux (F380Y/beta1) 0.00204 | log fold change Tl+ flux (F380Y/beta2Delta) -0.0144
1.02: normalised cell number [11, 16]
0.595 and -0.386: z-score [12, 19]
1.4%: nuclear beta-catenin stimulation ([1]; stimulation, at 2 µM)

c1ccc(CC2=NCCN2)cc1
inactive: nuclear beta-catenin stimulation ([1]; at 10 µM) 0.4% | insulin secretion stimulation [2] -1% | viability decrease [3] -3.85% | tube area decrease [4] -0.5% | GLP1 secretion stimulation [5] 1.9% | inhibition of viability [6] -10.6% | viability decrease (inhibition) [7] 15.1% | viability decrease (inhibition) [8] 5.35% | inhibition [9] -8.93% | mean signal [10] 271 | red/green cell ratio (normalised) [11] 1.19 | z-score [12, 18] -0.147 and 0.373 | remaining NAD [13] 10 nM | luciferase signal [14] 44 AU | log fold change Tl+ flux (F380Y) 0.00977 | log fold change Tl+ flux (F380Y/beta1) 0.0105 | log fold change Tl+ flux (F380Y/beta2Delta) -0.0174
1%: nuclear beta-catenin stimulation ([1]; stimulation, at 2 µM)
-0.183 and 0.131: z-score [12, 19]
1.04: normalised cell number [11, 17]
0.88: normalised cell number [11, 16]

CC(=O)Oc1ccc(C2(c3ccc(OC(C)=O)cc3)C(=O)Nc3ccccc32)cc1
inactive: nuclear beta-catenin stimulation ([1]; at 10 µM) 1.7% | insulin secretion stimulation [2] -2.1% | viability decrease [3] 32.6% | GLP1 secretion stimulation [5] 4% | inhibition of viability [6] 39% | viability decrease (inhibition) [7] 15.8% | viability decrease (inhibition) [8] 49.1%
active: tube area decrease [4] 51.8%
0.9%: nuclear beta-catenin stimulation ([1]; stimulation, at 2 µM)

CN(C)CCCN1c2ccccc2CCc2ccc(Cl)cc21
0.96: normalised cell number [11, 16]
inactive: nuclear beta-catenin stimulation ([1]; at 10 µM) 2.9% | insulin secretion stimulation [2] 5.4% | viability decrease [3] -53% | tube area decrease [4] 23.1% | GLP1 secretion stimulation [5] 13.3% | inhibition [9] 13.8% | mean signal [10] 222 | red/green cell ratio (normalised) [11] 1.09 | z-score [12, 18] -0.661 and 0.117 | remaining NAD [13] 10 nM | luciferase signal [14] 32 AU | log fold change Tl+ flux (F380Y) -0.0375 | log fold change Tl+ flux (F380Y/beta1) -0.109 | log fold change Tl+ flux (F380Y/beta2Delta) -0.0656
1.05: normalised cell number [11, 17]
-0.587 and 0.253: z-score [12, 19]
2.5%: nuclear beta-catenin stimulation ([1]; stimulation, at 2 µM)
active: inhibition of viability [6] 67.4% | viability decrease (inhibition) [7] 61.1% | viability decrease (inhibition) [8] 61.8%

CCc1cccc2c(CCO)c[nH]c12
0.4%: nuclear beta-catenin stimulation ([1]; stimulation, at 2 µM)
inactive: nuclear beta-catenin stimulation ([1]; at 10 µM) 1.1% | insulin secretion stimulation [2] 0.7% | viability decrease [3] 12.2% | tube area decrease [4] -19.3% | GLP1 secretion stimulation [5] 0.1% | inhibition of viability [6] -1.1% | viability decrease (inhibition) [7] -18% | viability decrease (inhibition) [8] -6.5%

CCN(CCO)CCCC(C)Nc1ccnc2cc(Cl)ccc12 (centres undefined)
11300: cell count ([15]; measured here: total cells with miR-34 induction, stronger effect = lower value)
inactive: nuclear beta-catenin stimulation ([1]; at 10 µM) 3.8% | insulin secretion stimulation [2] 1.6% | viability decrease [3] 18.3% | tube area decrease [4] 22.5% | GLP1 secretion stimulation [5] 4.3% | inhibition of viability [6] 8.93% | viability decrease (inhibition) [7] -0.9% | viability decrease (inhibition) [8] -7.1% | inhibition [9] 13.2% | red/green cell ratio (normalised) [11] 0.76 | fold change ([15]; stronger effect = lower value, cell number ratio, induced over uninduced) 0.835 | z-score [12, 18] -0.0994 | remaining NAD [13] 10 nM | luciferase signal [14] 96 AU
1.45: normalised cell number [11, 16]
13500: cell count ([15]; measured here: total cells without miR-34 induction)
0.0866: z-score [12, 19]
1.1: normalised cell number [11, 17]
4.2%: nuclear beta-catenin stimulation ([1]; stimulation, at 2 µM)
5.27: fold change ([15]; measured here: relative caspase fold change +Dox/-Dox)

OC(C#CCN1CCCC1)(c1ccccc1)c1ccccc1
0.1%: nuclear beta-catenin stimulation ([1]; stimulation, at 2 µM)
inactive: nuclear beta-catenin stimulation ([1]; at 10 µM) 1.6% | insulin secretion stimulation [2] 4.7% | viability decrease [3] 20.5% | tube area decrease [4] 11.1% | GLP1 secretion stimulation [5] 5.5% | inhibition of viability [6] 21.4% | viability decrease (inhibition) [7] 9.7% | viability decrease (inhibition) [8] -4.2%
